PubChem BioAssay AID743313 (Broad Institute, 2014)
Calls of active or inactive are those of the source.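 Rule for the calls: active = cell killing with a fitted half-maximal concentration no more than twice the top valid dose used; inconclusive = flat curve with a moderate signal drop, or poor fit; inactive = the rest.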

Assay: loss of HepG2 viability via ATP – cell-based, plate reader, dry powder, set 7, cytotoxicity control, dose response (AID 743313)
Conditions: ATP luminescence (CellTiter-Glo), 72 h; series mostly up to 26 µM

Compound	outcome
Cc1ccc(C(C)C)c(OCCn2c(=S)[nH]c3c(F)cccc32)c1	inactive
Cc1ccc(C(C)C)c(OCCn2c(=S)[nH]c3c(C)cccc32)c1	inactive
S=c1[nH]c2cc(Cl)ccc2n1CCOc1ccccc1	inactive
CC(C)c1ccccc1NCCn1c(=S)[nH]c2ccccc21	inactive
Cc1ccc(C(C)C)c(OCCn2c(=S)[nH]c3cccc(F)c32)c1	inactive
Fc1cccc2c1[nH]c(=S)n2CCOc1ccccc1	inactive
Cc1ccc(C(C)C)c(OCCn2c(CO)nc3ccccc32)c1	inactive
CC(C)(C)c1ccccc1OCCn1c(=S)[nH]c2ccccc21	inactive
Cc1cccc(OCCn2c(=S)[nH]c3c(F)cccc32)c1	inactive
Cc1ccc(OCCn2cnc3ccccc32)c(C(C)C)c1	inactive
Cc1ccc(OCCn2cnc3ccccc32)cc1	inactive
S=c1[nH]c2ccccc2n1CCOc1ccccc1	inactive
Cc1ccc(OCCn2c(SCCO)nc3ccccc32)c(C(C)C)c1	inactive
Cc1cccc(OCCn2c(=S)[nH]c3cc(F)ccc32)c1	inactive
Cc1cccc(OCCn2c(=S)[nH]c3ccc(C(F)(F)F)cc32)c1	inactive
Cc1ccc2c(c1)[nH]c(=S)n2CCOc1ccccc1	inactive
Fc1ccc2c(c1)[nH]c(=S)n2CCOc1ccccc1	inactive
Cc1cccc(OCCn2c(=S)[nH]c3cc(C(F)(F)F)ccc32)c1	inactive
Fc1ccccc1OCCn1c(=S)[nH]c2ccccc21	inactive
CC(C)c1ccc(OCCn2c(=S)[nH]c3ccccc32)cc1	inactive
Cc1ccc(C(C)C)c(OCCn2c(=S)[nH]c3ccc(Cl)cc32)c1	inactive
Cc1ccc(C(C)C)c(OCCn2c(=S)[nH]c3ccc(F)cc32)c1	inactive
Fc1ccc2[nH]c(=S)n(CCOc3ccccc3)c2c1	inactive
Cc1ccccc1OCCn1c(=S)[nH]c2ccccc21	inactive
Cc1ccc(OCCn2c(=S)[nH]c3ccccc32)c(C(C)C)c1	inactive
COc1ccccc1OCCn1c(=S)[nH]c2ccccc21	inactive
